Test results reported in PubChem BioAssay AID2391 (Southern Research Specialized Biocontainment Screening …, 2010).
The campaign covered roughly 310,000 compounds. About 410 (0.13%) were called active. Roughly 2% stayed inconclusive and do not appear here. No rule for the calls is given here. These entries were drawn from the full list. Entries with a potency or affinity are not part of this list.

Assay: inhibition of RSV-induced cytopathic effect – HEp-2 cells, primary 10 µM value included (AID 2391)
Details: at 10 µM, hits give high values

CPE inhibition, inactive:
CSc1ccc(/C=C(/NC(=O)c2ccc(C)cc2)C(=O)Nc2cccc(C)c2)cc1 2.91%
O=C(O)c1cccc(COc2ccccc2Cl)c1 1.88%
COc1ccc(OCc2cccc(C(=O)O)c2)cc1 0.64%
COc1cc(CO)ccc1Oc1nc2ccccc2n2cnnc12 2.05%
O=C1c2cccnc2C(Nc2ccc(F)c(Cl)c2)N1Cc1cccs1 (stereo unspecified) 18%
Cc1ccc(NC2c3ncccc3C(=O)N2Cc2cccs2)cc1C (stereo unspecified) 13.8%
Cc1ccc(NC2c3ncccc3C(=O)N2Cc2cccs2)cc1 (stereo unspecified) 8.2%
O=C1c2cccnc2C(Nc2ccc(Cl)cc2)N1Cc1cccs1 (stereo unspecified) 46.8%
CCOC(=O)CNC(=O)c1ccc2[nH]c3ccccc3c2c1 2.11%
CCCn1c(SCC(=O)c2cc(OC)ccc2OC)nnc1-c1ccco1 1.5%
CCOc1ccc(C(c2c(O)nc(SC)[nH]c2=O)c2c(O)nc(SC)[nH]c2=O)cc1 1.1%
CCOC(=O)Cc1csc(NC(=O)C(NC(=O)C2CCCCC2)C(C)C)n1 (stereo unspecified) 3.52%
COc1ccccc1Nc1nc(-c2cccnc2)cs1 7.69%
O=[N+]([O-])c1cccc(-c2csc(Nc3ccccc3)n2)c1 0.52%
CC(=O)c1ccc(OCCCC(=O)Nc2ccc(S(=O)(=O)N3CCOCC3)cc2)cc1 14.5%
COc1ccc(C(=O)Nc2nc3ccccc3s2)cc1 4.56%
COc1ccc(C(=O)Nc2nc3ccccc3s2)c(OC)c1 9.57%
COc1ccc(C(C)=O)cc1CSc1nc2ccccc2c(=O)n1-c1ccccc1 3.07%
Cc1c(C(=O)O)oc2c1ccc1ccccc12 9.18%
COc1ccccc1OCC(=O)Nc1ccc2c(c1)OCO2 1.74%
O=C1CN2C(=Nc3ccc(Br)cc3C2c2ccccc2)CCN1 (stereo unspecified) -0.32%
COC(=O)CN1C(c2ccc(Cl)cc2)=Nc2ccc(Cl)cc2C1c1ccccc1 (stereo unspecified) 11.1%
CCc1ccc(CNC(=O)c2ccc(OC3CCN(C(C)=O)CC3)c(OC)c2)nc1 1.43%
Cc1cc(C)c(NC(=O)c2cccc(NC(=O)c3ccco3)c2)c(C)c1 2.64%
NC(=O)CSc1nnc(Cn2c(=O)sc3ccccc32)n1-c1cccc(Cl)c1 2.54%
O=C(O)CSc1nnc(Cn2c(=O)sc3ccccc32)n1-c1cccc(Cl)c1 0.38%
Cc1ccc(N2CCN(c3ccc(NC(=O)CCC(=O)O)cc3)CC2)cc1 -0.44%
CCCOc1ccc(NC(=O)c2cc3cc(C)ccc3[nH]2)cc1 -0.27%
Cc1cc(C)c(NC(=O)c2ccc(S(=O)(=O)N3CCOCC3)cc2)c(C)c1 1.1%
CC(=O)c1ccc2c(c1)C1C=CCC1C(c1ccncc1)N2 (stereo unspecified) -0.18%
O=C(O)c1cc(Cl)c2c(c1)[C@@H]1C=CC[C@@H]1[C@H](c1ccc(S(=O)(=O)N3CCOCC3)cc1)N2 0.29%
Cc1cc(C)c2c(c1)[C@@H]1C=CC[C@@H]1[C@H](c1ccc(S(=O)(=O)N3CCOCC3)cc1)N2 0.17%
COc1ccc(N(CC(=O)Nc2ccc(F)cc2F)S(=O)(=O)c2c(C)nn(C)c2C)cc1 -1.28%
Cc1cc(-n2c(C)cc(C(=O)CN3C(=O)NC4(CCCCC4C)C3=O)c2C)no1 (stereo unspecified) 1.72%
COc1ccc(N2CCN(c3nc4c(c(=O)n(C)c(=O)n4C)n3CCCc3ccccc3)CC2)cc1 -1.29%
CCOC(=O)C[C@H]1c2ccccc2S(=O)(=O)N1Cc1cc(OC)c(OC)c(OC)c1 1.62%
Cc1ccccc1NC(=S)NCCc1ccc(S(N)(=O)=O)cc1 1.91%
Cc1ccc(C)c(S(=O)(=O)N2CCCCC2CCNC(=O)C(=O)NC2CC2)c1 (stereo unspecified) -1.15%
Cc1ccc(S(=O)(=O)N2CCCCC2CCNC(=O)C(=O)NC2CC2)cc1 (stereo unspecified) 0.46%
Cc1ccc(CN(C)C(=O)c2cc(COc3ccc(F)cc3Cl)on2)o1 6.3%
CSc1ccccc1OCc1cc(C(=O)N(C)Cc2cc(C)[nH]n2)no1 4.8%
Cc1ccc(S(=O)(=O)NCCC(=O)NCc2ccccn2)cc1 -1.85%
O=C(O)c1cccc(CN2C(=O)c3ccccc3C2=O)c1 2.88%
O=[N+]([O-])c1ccccc1S(=O)(=O)Nc1ccc(-c2ccc(N3CCOCC3)nn2)cc1 -1.46%
O=[N+]([O-])c1ccccc1S(=O)(=O)Nc1ccc(-c2ccc(N3CCCC3)nn2)cc1 -1.43%
O=[N+]([O-])c1ccc(S(=O)(=O)Nc2cccc(-c3ccc(N4CCCC4)nn3)c2)cc1 22.4%
O=[N+]([O-])c1ccc(S(=O)(=O)Nc2cccc(-c3ccc(N4CCOCC4)nn3)c2)cc1 38.2%
COc1ccc([N+](=O)[O-])cc1NC(=O)Cn1ccsc1=N 4.59%
O=C(Nc1cccc(Cl)c1)c1ccc(NCCCN2CCOCC2)c([N+](=O)[O-])c1 5.44%
O=C(NCc1cccnc1)Nc1ccc(Br)cc1Cl 1.28%
COc1ccc(N2CCN(C(=O)CCc3cc(OC)c(OC)c(OC)c3)CC2)cc1 1.91%
COCCNc1cc(C)nc2cc(-c3ccc(C)cc3)nn12 2.67%
Cc1cc(NCCCn2ccnc2)n2nc(-c3ccc(F)cc3)cc2n1 -1.16%
CN(C)CCCNc1cc(-c2ccccc2)nc2cc(-c3cccc(F)c3)nn12 -1.34%
Cc1cc(NCCCO)n2nc(-c3cccs3)cc2n1 9%
Cc1nc2cc(NC(=O)N(C)c3ccc4ccccc4c3)ccc2o1 12.7%
CCOCCCn1c(SCC(=O)Nc2ccc(NC(C)=O)cc2)nc2ccccc2c1=O 0.96%
CC(=O)c1c(C)[nH]c(C(=O)OCC(=O)Nc2cccc(S(=O)(=O)N(C)C)c2)c1C 6.22%
CCSC1=N/C(=C\c2ccccc2)C(=O)N1c1ccc(OC)cc1 2.7%
CCN(CC)C1=N/C(=C\c2ccco2)C(=O)N1c1ccccc1 2.62%
CN(C(=O)CCCN1C(=O)c2ccccc2C1=O)C1CCCCC1 2.46%
COc1ccc(CNC(=O)Nc2cc(C)ccc2C)cc1 2.36%
O=C1CCC([N+](=O)[O-])C(c2ccc(Cl)c([N+](=O)[O-])c2)N1 (stereo unspecified) -2.01%
O=C1CCSc2ccc(Cl)cc2N1Cc1ccccc1 1.94%
O=C1CCSc2ccc(Cl)cc2N1Cc1ccc(Cl)cc1 45.3%
Cc1ccc(S(=O)(=O)CCC(=O)Nc2sccc2C#N)cc1 0.59%
COC(=O)Cc1ccc(NC(=S)N2CCN(c3ccc(OC)cc3)CC2)cc1 13.6%
COc1ccc2nc(NC(=O)c3ccccc3C(=O)O)sc2c1 1.92%
COc1ccc2nc(NC(=O)c3ccccc3F)sc2c1 3.79%
Cc1ccc(S(=O)(=O)N2[C@@H](c3ccc(F)cc3)C(C(=O)O)=CC[C@H]2c2cccc(Cl)c2)cc1 1.86%
CCc1cc(S(=O)(=O)N2CCN(C(=O)c3ccco3)CC2)ccc1OC 3.94%
C=CCN(Cc1nc(-c2cc(OC)ccc2OC)oc1C)C1CCS(=O)(=O)C1 (stereo unspecified) -0.75%
CCOc1ccc(C2c3[nH]c4ccccc4c3CCN2Cc2cccn2-c2ncccn2)cc1 (stereo unspecified) 43.1%
Fc1ccccc1C1c2[nH]c3ccccc3c2CCN1Cc1cccn1-c1ncccn1 (stereo unspecified) 16.6%
CC(C)(C)c1ccc(-c2nc(C#N)c(NCc3cccnc3)o2)cc1 0.34%
COc1ccc(C(C)(C)C)cc1NC(=O)c1ccc[n+]([O-])c1 0.85%
O=C(NCc1ccccc1)c1ccc[n+]([O-])c1 0.02%
CC(=O)C1=C(O)C(=O)N(c2nccs2)C1c1ccc(F)cc1 (stereo unspecified) 1.72%
O=c1/c(=C\c2ccc(F)cc2)sc2n1CCCN=2 0.07%
Cc1cccnc1Nc1nc(-c2ccc(F)cc2)cs1 14.5%
COc1ccc2cc3cc(C(=O)N4CCCC(C)C4)oc3nc2c1 (stereo unspecified) -0.12%
CCCCN(C)C(=O)c1cc2cc3ccc(OC)cc3nc2o1 12.1%
COc1ccc2cc3cc(C(=O)N4CCCCCC4)oc3nc2c1 5.67%
Cc1ccc2cc3cc(C(=O)NC4CCCCC4)oc3nc2c1 4.34%
CCCCN(CC)C(=O)c1cc2cc3ccc(OC)cc3nc2o1 20.6%
Cc1ccc2cc3cc(C(=O)N4CCCCCC4)oc3nc2c1 58.9%
COc1ccc(/C=N/N=C2/NC(=O)C(CC(=O)O)S2)cc1OCc1ccc(Cl)cc1Cl (stereo unspecified) 1.42%
CCOc1cc(/C=N/N=C2/NC(=O)C(CC(=O)O)S2)ccc1OCc1ccc(Cl)cc1 (stereo unspecified) 2%
CC(C)NC(=O)CCNC(=O)c1ccc(F)cc1 0.45%
CCCCCCC(C)n1[nH]c(=O)c2c(C)cc(C)nc21 (stereo unspecified) 6.56%
O=C(Nc1ncccn1)c1cc(-c2cccc(Br)c2)nc2ccccc12 10.3%
O=C(NC1=NCCS1)c1cc(-c2ccc(F)cc2)nc2ccccc12 8.35%
COc1cccc(-c2cc(C(=O)Nc3ccncc3)c3ccccc3n2)c1 18.1%
O=C(NC1=NCCS1)c1cc(-c2cccnc2)nc2ccccc12 3.02%
COCCCNC(=O)c1cc(-c2cccnc2)nc2ccccc12 1.57%
COCCNC(=O)COC(=O)c1cc(-c2ccc(OC)cc2)nc2ccccc12 2.44%
